# Reference: the supplement of paper PMC8975748
# Structures can show the parent of a compound that is named as a salt. ± gives the standard deviation of the averaged measurements.
# Legend:
# [1] = system: Saccharomyces cerevisiae BY4741 SeMeCo community; assay: mean cell size (pixel area) (pixels); higher = larger cells; conditions: 10 µM; 24 h; SM minimal medium
# In short: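 A Saccharomyces cerevisiae BY4741 community carrying four plasmids, each with a fluorescent marker and each complementing one auxotrophy, was exposed for 24 h to drug at a final 10 µM in SM medium in acoustically predosed 384-well plates. The overnight preculture (OD600 = 1.0) was diluted to OD600 = 0.3 before 70 µl was added per well. Cells were then fixed with paraformaldehyde, imaged by automated confocal microscopy and analysed in Harmony to derive mean cell pixel area per well, averaged over 3 replicates. Same SeMeCo high-content imaging drug screen: Selleck FDA-approved drugs at 10 µM, 24 h in SM medium, 384-well plates, 3 replicates.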
# [2] = system: Saccharomyces cerevisiae BY4741 SeMeCo community; assay: z-score of subpopulation abundance vs DMSO median, subpopulation auxotrophic for L; higher = larger share of this subpopulation than in DMSO controls; conditions: 10 µM; 24 h; SM minimal medium; subpopulation (auxotrophy): L
# In short: (§1)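 Four plasmids, each restoring a single auxotrophy and encoding a distinct fluorescent protein, were carried by a Saccharomyces cerevisiae BY4741 community. After overnight growth to OD600 1.0 and dilution to 0.3, 70 µl per well was grown for 24 h in minimal SM medium on 384-well plates acoustically predosed with library drugs at 10 µM final. Following paraformaldehyde fixation, automated confocal microscopy was used, with single-auxotroph fluorescent strains defining thresholds and autofluorescence correction. Subpopulation abundance was then scored as a z-score against the vehicle-well median.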
# [3] = system: Saccharomyces cerevisiae BY4741 SeMeCo community; assay: z-score of subpopulation abundance vs DMSO median, subpopulation auxotrophic for U; higher = larger share of this subpopulation than in DMSO controls; conditions: 10 µM; 24 h; SM minimal medium; subpopulation (auxotrophy): U
# In short: as §1
# [4] = system: Saccharomyces cerevisiae BY4741 SeMeCo community; assay: z-score of subpopulation abundance vs DMSO median, subpopulation auxotrophic for H; higher = larger share of this subpopulation than in DMSO controls; conditions: 10 µM; 24 h; SM minimal medium; subpopulation (auxotrophy): H
# In short: as §1
# [5] = system: Saccharomyces cerevisiae BY4741 SeMeCo community; assay: z-score of subpopulation abundance vs DMSO median, subpopulation auxotrophic for LM; higher = larger share of this subpopulation than in DMSO controls; conditions: 10 µM; 24 h; SM minimal medium; subpopulation (auxotrophy): LM
# In short: as §1
# [6] = system: Saccharomyces cerevisiae BY4741 SeMeCo community; assay: z-score of subpopulation abundance vs DMSO median, subpopulation auxotrophic for HM; higher = larger share of this subpopulation than in DMSO controls; conditions: 10 µM; 24 h; SM minimal medium; subpopulation (auxotrophy): HM
# In short: as §1
# [7] = system: Saccharomyces cerevisiae BY4741 SeMeCo community; assay: z-score of subpopulation abundance vs DMSO median, subpopulation auxotrophic for HU; higher = larger share of this subpopulation than in DMSO controls; conditions: 10 µM; 24 h; SM minimal medium; subpopulation (auxotrophy): HU
# In short: as §1
# [8] = system: Saccharomyces cerevisiae BY4741 SeMeCo community; assay: z-score of subpopulation abundance vs DMSO median, subpopulation auxotrophic for UM; higher = larger share of this subpopulation than in DMSO controls; conditions: 10 µM; 24 h; SM minimal medium; subpopulation (auxotrophy): UM
# In short: as §1
# [9] = system: Saccharomyces cerevisiae BY4741 SeMeCo community; assay: z-score of subpopulation abundance vs DMSO median, subpopulation auxotrophic for HLM; higher = larger share of this subpopulation than in DMSO controls; conditions: 10 µM; 24 h; SM minimal medium; subpopulation (auxotrophy): HLM
# In short: as §1
# [10] = system: Saccharomyces cerevisiae BY4741 SeMeCo community; assay: z-score of subpopulation abundance vs DMSO median, subpopulation auxotrophic for HUM; higher = larger share of this subpopulation than in DMSO controls; conditions: 10 µM; 24 h; SM minimal medium; subpopulation (auxotrophy): HUM
# In short: as §1
# [11] = system: Saccharomyces cerevisiae BY4741 SeMeCo community; assay: z-score of subpopulation abundance vs DMSO median, subpopulation auxotrophic for LUM; higher = larger share of this subpopulation than in DMSO controls; conditions: 10 µM; 24 h; SM minimal medium; subpopulation (auxotrophy): LUM
# In short: as §1
# [12] = system: Saccharomyces cerevisiae BY4741 SeMeCo community; assay: z-score of subpopulation abundance vs DMSO median, subpopulation auxotrophic for HLUM; higher = larger share of this subpopulation than in DMSO controls; conditions: 10 µM; 24 h; SM minimal medium; subpopulation (auxotrophy): HLUM
# In short: as §1
# [13] = system: Saccharomyces cerevisiae BY4741 SeMeCo community; assay: z-score of prototroph abundance vs DMSO median; higher = larger share of this subpopulation than in DMSO controls; conditions: 10 µM; 24 h; SM minimal medium; subpopulation (auxotrophy): Prototroph
# In short: as §1
# [14] = system: Saccharomyces cerevisiae BY4741 SeMeCo community; assay: z-score of subpopulation abundance vs DMSO median, subpopulation auxotrophic for HL; higher = larger share of this subpopulation than in DMSO controls; conditions: 10 µM; 24 h; SM minimal medium; subpopulation (auxotrophy): HL
# In short: as §1
# [15] = system: Saccharomyces cerevisiae BY4741 SeMeCo community; assay: z-score of subpopulation abundance vs DMSO median, subpopulation auxotrophic for LU; higher = larger share of this subpopulation than in DMSO controls; conditions: 10 µM; 24 h; SM minimal medium; subpopulation (auxotrophy): LU
# In short: as §1
smiles,measurement,setting,value
N=C(N)NC(=O)c1nc(Cl)c(N)nc1N [Amiloride HCl dihydrate],mean cell size,[1],12.1 ± 0.19
same,z-score of subpopulation abundance,[2],0.68
same,z-score of subpopulation abundance,[3],-3.02
same,z-score of subpopulation abundance,[4],0.83
same,z-score of subpopulation abundance,[5],2.66
same,z-score of subpopulation abundance,[6],1.29
same,z-score of subpopulation abundance,[7],-2.8
same,z-score of subpopulation abundance,[8],-3.7
same,z-score of subpopulation abundance,[9],0.23
same,z-score of subpopulation abundance,[10],-1.45
same,z-score of subpopulation abundance,[11],-1.62
same,z-score of subpopulation abundance,[12],-0.95
CN(C)[C@@H]1C(O)=C(C(N)=O)C(=O)[C@@]2(O)C(O)=C3C(=O)c4c(O)cccc4[C@@](C)(O)[C@H]3[C@H](O)[C@@H]12 [Oxytetracycline Dihydrate],mean cell size,[1],12.6 ± 0.18
CC(=O)[C@@]1(O)CC[C@H]2[C@@H]3CCC4=CC(=O)CCC4=C3[C@@H](c3ccc(N(C)C)cc3)C[C@@]21C [Ulipristal],mean cell size,[1],12.3 ± 0.16
C[C@H]1c2cccc(O)c2C(=O)C2=C(O)[C@]3(O)C(=O)C(C(N)=O)=C(O)[C@@H](N(C)C)[C@@H]3[C@@H](O)[C@@H]21 [Doxycycline],mean cell size,[1],12.1 ± 0.32
CN(C)[C@@H]1C(O)=C(C(N)=O)C(=O)[C@@]2(O)C(O)=C3C(=O)c4c(O)ccc(Cl)c4[C@@H](O)[C@H]3C[C@@H]12 [Demeclocycline HCl],mean cell size,[1],12.5 ± 0.32
NC(=N\CCCCCC/N=C(N)/N=C(\N)Nc1ccc(Cl)cc1)/N=C(\N)Nc1ccc(Cl)cc1 [Chlorhexidine diacetate],mean cell size,[1],11.5 ± 0.11
same,z-score of prototroph abundance,[13],1.46
same,z-score of subpopulation abundance,[2],-0.29
same,z-score of subpopulation abundance,[3],-0.99
same,z-score of subpopulation abundance,[4],0.93
same,z-score of subpopulation abundance,[5],-0.7
same,z-score of subpopulation abundance,[6],-1.35
same,z-score of subpopulation abundance,[8],-1.2
same,z-score of subpopulation abundance,[14],1.03
same,z-score of subpopulation abundance,[9],1.2
same,z-score of subpopulation abundance,[10],-0.61
same,z-score of subpopulation abundance,[12],2.97
CNCc1cc(-c2ccccc2F)n(S(=O)(=O)c2cccnc2)c1 [Vonoprazan Fumarate (TAK-438)],z-score of subpopulation abundance,[2],-1.45
same,z-score of subpopulation abundance,[3],0.84
same,z-score of subpopulation abundance,[4],-0.55
same,z-score of subpopulation abundance,[15],-0.72
same,z-score of subpopulation abundance,[5],-0.98
same,z-score of subpopulation abundance,[6],-0.52
same,z-score of subpopulation abundance,[7],-0.16
same,z-score of subpopulation abundance,[8],-0.09
same,z-score of subpopulation abundance,[14],-1.38
same,z-score of subpopulation abundance,[9],-0.4
same,z-score of subpopulation abundance,[10],-0.68
same,z-score of subpopulation abundance,[11],-0.32
same,z-score of subpopulation abundance,[12],-0.37
CC(C)(C)[C@H]1CC[C@H](CC2=C(O)C(=O)c3ccccc3C2=O)CC1 [Buparvaquone],mean cell size,[1],12.1 ± 0.18
CCCCCCCCCCCCCCCCCCOP(=O)([O-])OC1CC[N+](C)(C)CC1 [Perifosine (KRX-0401)],z-score of prototroph abundance,[13],-18.5
same,z-score of subpopulation abundance,[2],-0.46
same,z-score of subpopulation abundance,[3],-2.84
same,z-score of subpopulation abundance,[4],3.48
same,z-score of subpopulation abundance,[6],12.7
same,z-score of subpopulation abundance,[7],8.89
same,z-score of subpopulation abundance,[14],18.8
same,z-score of subpopulation abundance,[9],31.5
same,z-score of subpopulation abundance,[10],45.1
same,z-score of subpopulation abundance,[11],10.2
same,z-score of subpopulation abundance,[12],180
CC(C)CCCCC(=O)N[C@@H](CCN)C(=O)N[C@H](C(=O)N[C@@H](CCN)C(=O)N[C@H]1CCNC(=O)[C@H]([C@@H](C)O)NC(=O)[C@H](CCN)NC(=O)[C@H](CCN)NC(=O)[C@H](CC(C)C)NC(=O)[C@@H](Cc2ccccc2)NC(=O)[C@H](CCN)NC1=O)[C@@H](C)O [Polymyxin B sulphate],mean cell size,[1],11.1 ± 0.33
CNS(=O)(=O)Cc1ccc2[nH]cc(CCN(C)C)c2c1 [Sumatriptan Succinate],mean cell size,[1],12.34 ± 0.1
Cc1cc(C)nc(O)n1.O=C(Nc1ccc([N+](=O)[O-])cc1)Nc1ccc([N+](=O)[O-])cc1 [Nicarbazin],mean cell size,[1],12.4 ± 0.18
same,z-score of prototroph abundance,[13],0.74
same,z-score of subpopulation abundance,[2],-0.96
same,z-score of subpopulation abundance,[3],0.5
same,z-score of subpopulation abundance,[15],0.22
same,z-score of subpopulation abundance,[5],-1.07
same,z-score of subpopulation abundance,[8],-0.4
same,z-score of subpopulation abundance,[14],-1.2
same,z-score of subpopulation abundance,[9],-0.49
same,z-score of subpopulation abundance,[11],-0.52
same,z-score of subpopulation abundance,[12],-0.56
C=CCc1ccc(O)c(-c2ccc(O)c(CC=C)c2)c1 [Honokiol],z-score of prototroph abundance,[13],1.92
same,z-score of subpopulation abundance,[2],-0.29
same,z-score of subpopulation abundance,[3],-1.32
same,z-score of subpopulation abundance,[4],-1.34
same,z-score of subpopulation abundance,[15],-1.84
same,z-score of subpopulation abundance,[5],-0.63
same,z-score of subpopulation abundance,[6],-0.9
same,z-score of subpopulation abundance,[7],-1.64
same,z-score of subpopulation abundance,[8],-1.43
same,z-score of subpopulation abundance,[14],-0.44
same,z-score of subpopulation abundance,[9],-0.37
same,z-score of subpopulation abundance,[10],-1.19
same,z-score of subpopulation abundance,[11],-1.08
same,z-score of subpopulation abundance,[12],-0.84
